Measured values from PubChem BioAssay.
For some of these results: Measured potencies and affinities stand elsewhere. Calls of active or inactive are those of the source. Unless noted, no rule for the calls is given here.

Key:
[1] = antimalarial activity against Dd2 strain (AID 2302;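 active = growth inhibition above 50% at the single 2 µM test dose, taken to imply half-maximal potency below 2 µM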;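 also: 0% = DMSO untreated growth and 100% = chloroquine plus artemisinin killed control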); settings: P. falciparum Dd2 in RBCs, LDH growth readout, 72 h; at 2 µM; hits give high values
[2] = human hepatoma cell viability loss – ATP luminescence, cytotoxicity control for P. falciparum antimalarial project, primary screen (AID 2303;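 active = inhibition above 50%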;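 also: 0% = DMSO wells and 100% = digitonin-killed cells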); settings: HepG2 viability, 24-48 h, at 10 µM, hits give high values
[3] = molecular target: L-lactate dehydrogenase (Plasmodium falciparum (isolate CDC / Honduras)) (UniProt Q27743); assay: PfLDH activity inhibition – cell lysate, 3D7 strain, counter-screen for P. falciparum growth inhibition project (AID 2304);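 also: 0% = vehicle and 100% = reference inhibitor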; settings: P. falciparum 3D7 crude extract, LDH APAD/NBT absorbance; at 2 µM; hits give high values
L-lactate dehydrogenase (Plasmodium falciparum (isolate CDC / Honduras)), sequence (Q27743 whole entry, looked up): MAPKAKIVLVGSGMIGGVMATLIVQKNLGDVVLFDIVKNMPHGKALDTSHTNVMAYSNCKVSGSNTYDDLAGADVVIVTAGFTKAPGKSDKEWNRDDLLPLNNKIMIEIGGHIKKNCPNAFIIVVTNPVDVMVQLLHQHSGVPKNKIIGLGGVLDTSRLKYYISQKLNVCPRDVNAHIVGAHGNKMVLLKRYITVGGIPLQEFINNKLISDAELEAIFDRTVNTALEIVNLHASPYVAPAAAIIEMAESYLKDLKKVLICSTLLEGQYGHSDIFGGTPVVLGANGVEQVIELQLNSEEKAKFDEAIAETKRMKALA

[4] = inhibition of 3D7 malaria parasite growth – strain 3D7 (AID 2306);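 also: 0% = DMSO wells and 100% = chloroquine plus artemisinin control wells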; settings: P. falciparum 3D7 erythrocytic growth, LDH absorbance, 72 h; at 2 µM; hits give high values
[5] = molecular target: Calcium-dependent protein kinase 1 (Plasmodium falciparum (isolate 3D7)) (UniProt P62344); assay: PfCDPK1 kinase inhibitors, biochemical, TCAMS library (AID 1159585; cut-off not given, nearly all actives have IC50 up to about 0.98 µM;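 also: inhibitors leave more ATP so luminescence rises with inhibition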); settings: recombinant PfCDPK1, Kinase-Glo ATP depletion luminescence
Calcium-dependent protein kinase 1 (Plasmodium falciparum (isolate 3D7)), sequence (P62344 whole entry, looked up): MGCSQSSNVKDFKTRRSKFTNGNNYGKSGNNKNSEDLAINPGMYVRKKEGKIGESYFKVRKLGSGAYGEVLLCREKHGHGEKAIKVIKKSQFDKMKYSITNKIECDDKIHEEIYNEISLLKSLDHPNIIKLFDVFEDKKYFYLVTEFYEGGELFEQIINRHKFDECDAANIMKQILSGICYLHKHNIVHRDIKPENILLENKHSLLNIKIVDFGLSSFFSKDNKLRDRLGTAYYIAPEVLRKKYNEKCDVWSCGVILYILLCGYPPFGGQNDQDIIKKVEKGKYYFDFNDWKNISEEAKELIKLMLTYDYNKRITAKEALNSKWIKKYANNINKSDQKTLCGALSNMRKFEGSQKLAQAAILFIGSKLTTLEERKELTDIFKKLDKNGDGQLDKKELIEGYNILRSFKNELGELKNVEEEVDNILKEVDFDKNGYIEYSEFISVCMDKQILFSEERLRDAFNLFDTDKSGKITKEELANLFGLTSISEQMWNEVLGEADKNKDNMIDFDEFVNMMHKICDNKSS

[6] = molecular target: Plasmodium falciparum protein kinase 6 (PK6, PF3D7_1337100) (UniProt Q8IDW1); assay: PfPK6 kinase inhibitors, biochemical, TCAMS library (AID 1159586); settings: recombinant PfPK6, Kinase-Glo ATP depletion luminescence
Plasmodium falciparum protein kinase 6 (PK6, PF3D7_1337100), sequence (Q8IDW1 1-305): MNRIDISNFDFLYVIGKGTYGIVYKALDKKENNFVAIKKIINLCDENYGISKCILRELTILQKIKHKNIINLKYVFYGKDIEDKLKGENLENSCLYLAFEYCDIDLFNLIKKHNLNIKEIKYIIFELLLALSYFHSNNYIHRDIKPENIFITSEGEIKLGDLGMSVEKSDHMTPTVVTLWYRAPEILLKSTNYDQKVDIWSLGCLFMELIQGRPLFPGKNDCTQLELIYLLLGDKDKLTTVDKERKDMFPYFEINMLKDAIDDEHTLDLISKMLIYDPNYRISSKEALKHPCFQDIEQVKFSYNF

[7] = molecular target: Protein kinase 7 (PK7), Plasmodium falciparum 3D7 (PF3D7_0213400) (UniProt Q7YTF7); assay: inhibition of Plasmodium PK7 catalytic activity – biochemical, TCAMS antimalarial set, Kinase-Glo luminescence (AID 1159587); settings: recombinant PfPK7, Kinase-Glo ATP depletion luminescence
Protein kinase 7 (PK7), Plasmodium falciparum 3D7 (PF3D7_0213400), sequence (Q7YTF7 1-343): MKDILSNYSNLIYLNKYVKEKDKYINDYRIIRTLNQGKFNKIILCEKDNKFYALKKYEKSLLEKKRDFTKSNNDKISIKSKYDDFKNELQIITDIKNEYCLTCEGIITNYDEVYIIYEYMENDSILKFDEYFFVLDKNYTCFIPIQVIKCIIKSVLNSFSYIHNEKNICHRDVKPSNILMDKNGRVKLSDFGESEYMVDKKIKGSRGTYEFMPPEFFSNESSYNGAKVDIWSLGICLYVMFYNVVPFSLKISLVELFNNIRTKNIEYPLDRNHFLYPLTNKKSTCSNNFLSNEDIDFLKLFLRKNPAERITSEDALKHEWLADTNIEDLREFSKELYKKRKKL

[8] = molecular target: Calcium-dependent protein kinase 4 (Plasmodium falciparum (isolate 3D7)) (UniProt Q8IBS5); assay: PfCDPK4 kinase inhibitors, biochemical, TCAMS library (AID 1159588; cut-off not given, nearly all actives have IC50 up to about 0.91 µM); settings: recombinant PfCDPK4, Kinase-Glo ATP depletion luminescence
Calcium-dependent protein kinase 4 (Plasmodium falciparum (isolate 3D7)), sequence (Q8IBS5 whole entry, looked up): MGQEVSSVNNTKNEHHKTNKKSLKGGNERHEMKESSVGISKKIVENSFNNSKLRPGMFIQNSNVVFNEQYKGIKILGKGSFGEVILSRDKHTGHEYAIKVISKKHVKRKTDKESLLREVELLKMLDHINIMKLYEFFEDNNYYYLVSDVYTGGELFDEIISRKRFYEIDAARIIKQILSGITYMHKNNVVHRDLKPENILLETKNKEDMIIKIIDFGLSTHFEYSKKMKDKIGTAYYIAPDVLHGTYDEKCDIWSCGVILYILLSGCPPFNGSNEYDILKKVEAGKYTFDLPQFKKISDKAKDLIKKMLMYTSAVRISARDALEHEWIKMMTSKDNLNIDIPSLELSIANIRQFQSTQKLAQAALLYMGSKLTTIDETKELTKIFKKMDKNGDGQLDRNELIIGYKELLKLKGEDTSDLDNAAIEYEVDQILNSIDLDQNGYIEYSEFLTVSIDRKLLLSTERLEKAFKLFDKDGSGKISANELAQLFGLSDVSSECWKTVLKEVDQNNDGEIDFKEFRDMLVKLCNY

COc1ccc(Cl)cc1NC(=O)C(C)Nc1ccc(-c2ccccc2)cc1 (stereo not given)
active: growth inhibition [1] 89% | growth inhibition [4] 91%
inactive: inhibition [2] -1% | inhibition [3] -1% | outcome [5] | outcome [6] | outcome [7] | outcome [8]

CCN(CC)CCCNc1c2ccccc2nc2ccccc12
active: growth inhibition [4] 100%
inactive: growth inhibition [1] 0% | inhibition [2] 17% | inhibition [3] -1% | outcome [5] | outcome [6] | outcome [7] | outcome [8]

COc1cc(F)c2ncc(Cl)c(CCN3CCC(NCc4ccc5c(n4)NC(=O)CO5)CC3)c2c1
inactive: growth inhibition [1] 19% | inhibition [2] 20% | inhibition [3] -1% | outcome [5] | outcome [6] | outcome [7] | outcome [8]
active: growth inhibition [4] 89%

Cc1ccc(Cn2cnc(N3CC(C)NC(C)C3)cc2=O)cc1NC(=O)Nc1ccc(-c2ccccc2)cc1 (stereo not given)
inactive: growth inhibition [1] 15% | inhibition [2] 18% | inhibition [3] 4% | outcome [5] | outcome [6] | outcome [7] | outcome [8]
active: growth inhibition [4] 96%

COc1cccc2c(Nc3ccccc3C)nc(Nc3ccccc3C)nc12
active: growth inhibition [4] 95%
inactive: growth inhibition [1] 36% | inhibition [2] 9% | inhibition [3] 4% | outcome [5] | outcome [6] | outcome [7] | outcome [8]

N#Cc1ccc2c(c1)CCN(CCC1CCC(NC(=O)/C=C/c3cccc4cc[nH]c34)CC1)CC2 (stereo not given)
active: growth inhibition [4] 89%
inactive: growth inhibition [1] 29% | inhibition [2] 22% | inhibition [3] -3% | outcome [5] | outcome [6] | outcome [7] | outcome [8]

COc1cc2ccccc2c(CNCCCCCCNCc2c(OC)c(OC)cc3ccccc23)c1OC
inactive: inhibition [3] -4% | outcome [5] | outcome [6] | outcome [7] | outcome [8]
active: growth inhibition [1] 89% | inhibition [2] 100% | growth inhibition [4] 95%

CN1CCCC1CCNc1ncc2c(-c3ccc(NC(=O)Nc4cc(C(F)(F)F)ccc4F)c(F)c3)nn(C)c2n1 (stereo not given)
inactive: inhibition [3] 1% | outcome [5] | outcome [6] | outcome [7] | outcome [8]
active: growth inhibition [1] 90% | inhibition [2] 100% | growth inhibition [4] 99%

c1ccc2[nH]c(-c3ccc(-c4ccc(CN5CCN(c6ccncc6)CC5)cc4)s3)nc2c1
inactive: inhibition [2] 25% | inhibition [3] -5% | outcome [5] | outcome [6] | outcome [7] | outcome [8]
active: growth inhibition [1] 100% | growth inhibition [4] 101%

O=C1COC2(CN1CC1CCN(Cc3ccc(O)c(Cl)c3)C1)c1ccccc1-c1ccccc12 (stereo not given)
inactive: inhibition [2] 6% | inhibition [3] 1% | outcome [5] | outcome [6] | outcome [7] | outcome [8]
active: growth inhibition [1] 50% | growth inhibition [4] 93%

CC(C)(C)C(=O)Nc1ccc(N2CCN(C(c3ccccc3)c3ccccc3)CC2)c(Cl)c1
active: growth inhibition [1] 94% | growth inhibition [4] 92%
inactive: inhibition [2] -13% | inhibition [3] 0% | outcome [5] | outcome [6] | outcome [7] | outcome [8]

Cc1ccc(CNC(=O)[C@H](Cc2ccccc2)Nc2ccnc(NCC3CCCCC3)n2)cc1
inactive: inhibition [3] -2% | outcome [5] | outcome [6] | outcome [7] | outcome [8]
active: growth inhibition [1] 61% | inhibition [2] 84% | growth inhibition [4] 92%

Cc1cccc2[nH]c(-c3ccc(-c4cccc(CN5CCC(CCN6CCCCC6)CC5)c4)s3)nc12
active: growth inhibition [1] 100% | inhibition [2] 99% | growth inhibition [4] 101%
inactive: inhibition [3] -3% | outcome [5] | outcome [6] | outcome [7] | outcome [8]

O=C(Nc1ccc(-c2cccc(-c3nc4ccccc4[nH]3)c2)cc1)Nc1ccc2c(c1)OCO2
active: growth inhibition [1] 65% | inhibition [2] 55% | growth inhibition [4] 102%
inactive: inhibition [3] 0% | outcome [5] | outcome [6] | outcome [7] | outcome [8]

N#Cc1ccc(N2CCN(Cc3ccc(-c4ccc(-c5nc6ccccc6[nH]5)s4)cc3)CC2)nc1
inactive: inhibition [2] 17% | inhibition [3] 2% | outcome [5] | outcome [6] | outcome [7] | outcome [8]
active: growth inhibition [1] 63% | growth inhibition [4] 99%

COc1cccc(-c2ccc3c(-c4ccc(F)cc4)cnc(N)c3c2)c1
inactive: inhibition [2] 27% | inhibition [3] -2% | outcome [5] | outcome [6] | outcome [7] | outcome [8]
active: growth inhibition [1] 70% | growth inhibition [4] 100%

CCCCCCC(C)c1cc(O)c2c(c1)OC(C)(C)C=C2c1ccncc1 (stereo not given)
inactive: growth inhibition [1] 29% | inhibition [2] -7% | inhibition [3] 0% | outcome [5] | outcome [6] | outcome [7] | outcome [8]
active: growth inhibition [4] 98%

CN(C)c1ccc(CN2CCC(NC(=O)c3ccc(-c4cccc(Cl)c4)s3)CC2)cc1
active: inhibition [2] 65% | growth inhibition [4] 93%
inactive: growth inhibition [1] 44% | inhibition [3] -3% | outcome [5] | outcome [6] | outcome [7] | outcome [8]

Cc1cccc2[nH]c(-c3cccc(-c4ccc(NC(=O)C(C)CN5CCN(C)CC5)cc4)c3)nc12 (stereo not given)
active: growth inhibition [1] 100% | growth inhibition [4] 99%
inactive: inhibition [2] 7% | inhibition [3] -6% | outcome [5] | outcome [6] | outcome [7] | outcome [8]

CCc1ccc(N2C(N)=NC(N)=NC2(C)C)cc1
active: inhibition [2] 51% | growth inhibition [4] 94%
inactive: growth inhibition [1] -1% | inhibition [3] -2% | outcome [5] | outcome [6] | outcome [7] | outcome [8]
